# Measurements: PubChem BioAssay (NCI)
# About 83,000 compounds went through this panel and 20% of them were active in at least one assay; those are over-represented in the sample as a whole.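 Single-dose data. Exposure time 48 hours. Values below 10 considered active.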 The source made the active and inactive calls.
# Test system: NCI-H460 lung
# Experiment: NCI-60 one-dose screen, 48 h (100 = growth as untreated, 0 = no growth, -100 = all killed)
# Details: 10 µM unless noted
row,SMILES,growth
1,CCOC(=O)c1ccc[nH]1,105% (inactive)
2,COc1cc(Cc2cc(-c3ccccc3)nn(Cc3ccccc3)c2=O)cc(OC)c1OC,37.3% (inactive)
3,O=C(Nc1ccc(Nc2ccncc2)cc1)c1ccc(Nc2ccnc3ccc([N+](=O)[O-])cc23)cc1,68.2% (inactive)
4,C[C@H]1[C@H](C)CC[C@]2(C(=O)NCCNCCN)CC[C@]3(C)C(=CC[C@@H]4[C@@]5(C)CCC(=O)C(C)(C)[C@@H]5CC[C@]43C)[C@H]12,-80% (active)
5,COc1ccc(C/C(C)=C(\c2ccc(Cl)cc2)c2ccc(OCCN3CCCC3)cc2)cc1,81.9% (inactive)
6,CCOc1ccc(NC(=O)Nc2ccc(OCC)cc2)cc1,106% (inactive)
7,Cc1ccc(NC(=O)c2cc3ccccc3cc2O)c(C)c1,79.9% (inactive)
8,COC(=O)c1c2c(c[n+]([O-])c1C)C(=O)C=C(NCc1ccccc1)C2=O,-79.8% (active)
9,C=C1C(=O)O[C@H]2[C@H]1CC/C(CNC(=O)Cc1c[nH]c3ccccc13)=C\CC[C@@]1(C)O[C@@H]21,29.6% (inactive)
10,C#CCOc1ccc2nc(CCl)c(Cl)c(Nc3cccc(C(F)(F)F)c3)c2c1,105% (inactive)
11,O=C1/C(=C/c2cccc(Br)c2)COc2ccc(O)cc21,92.2% (inactive)
12,CCN(CC)CCOc1ccc(/C(=C(\C)Cc2ccc(OC)cc2)c2ccc(OC(=O)NCc3ccccc3)cc2)cc1,1.28% (active)
13,O=C(CCCCCCCC(=O)N1CCCCC1)N1CCCCC1,98.7% (inactive)
14,Cc1ccc(-c2nc(SCC(=O)N3CCN(c4cc5c(cc4F)c(=O)c(C(=O)O)cn5C4CC4)CC3)nc(Cl)c2C#N)cc1,103% (inactive)
15,CSc1ccc2c3c(n(C[C@H](O)CO)c(=O)c2c1)-c1ccccc1C3=O,6.06% (active)
16,Cc1cn(C)cn1,106% (inactive)
17,C#Cc1cccc(Nc2ncnc3cc(NC(=O)CCl)ccc23)c1,-58.7% (active)
18,O=S(=O)(NCCNc1nccc(-c2c(-c3ccc(F)c(O)c3)nc3sccn23)n1)c1ccc(Cl)cc1,27% (inactive)
19,COc1ccc(C(O)c2cc3c(N)c(C(=O)Nc4cccc5ccccc45)sc3nc2C)cc1 (stereo unspecified),-20.2% (active)
20,O=C(Nc1cc(Cl)ccc1O)c1ccccc1Nc1ccnc(C(F)(F)F)c1,2.15% (active)
21,COc1ccc(/C=C2\c3cc(OC)c(OC)c(OC)c3CC[C@@H]2O)cc1F,13.8% (inactive)
22,CCN(CC)C(=O)C1=C(C)NC(=O)NC1c1ccc2c(c1)OCO2 (stereo unspecified),106% (inactive)
23,COc1ccc(C=Nc2c(C(=O)Nc3cccc(Cl)c3C)sc3nc(C)c(C(=O)/C=C/c4ccc(OC)cc4)cc23)cc1,8.92% (active)
24,CC(C)(C)c1ccc(S(=O)(=O)Oc2ccc(-c3sc4cc(OS(=O)(=O)c5ccc(C(C)(C)C)cc5)ccc4c3C(=O)c3ccc(OCCN4CCCCC4)cc3)cc2)cc1,104% (inactive)
25,COc1cc(/C=C/c2cc(/C=C/c3ccc(O)c(OC)c3)n(C(=O)Nc3ccc(Cl)cc3)n2)ccc1O,9.41% (active)
26,O=c1cc(CP(=O)(O)O)c2cc(O)c(-c3ccccc3)cc2o1,104% (inactive)

# Test system: HOP-92 NSCLC
# Experiment: as above
# Details: 10 µM unless noted
row,SMILES,growth
1,Cc1nc2sc(C(=O)Nc3cccc(Cl)c3C)c(N)c2cc1C(=O)/C=C/c1ccccc1,1.05% (active)
2,CN1CCN(Cc2ccc(NC(=O)c3cncc(C#Cc4cnc(N)cc4C#N)c3)cc2C(F)(F)F)CC1,-5.52% (active)
3,c1cc(OCCN2CCCC2)ccc1CNc1ccc2nc(CCC3CCCCC3)[nH]c2c1,25.3% (inactive)
4,CCN(CC)CCOc1ccc2c(-c3ccccc3)c(-c3ccc(OC)cc3)c(=O)oc2c1,63.9% (inactive)
5,O=C1/C(=C/c2c[nH]c(=O)[nH]c2=O)SC(=S)N1Cc1ccccc1,98.5% (inactive)
6,CCN(CC)CCCNc1cc(OC)c(OC)c2cccnc12,84.7% (inactive)
7,COc1cc(Cc2cc(OC)c(O)c(OC)c2)cc(OC)c1O,89.6% (inactive)
8,CSc1ccc(N2C(=N)C(=S)N(c3ccc(C)cc3)C2=O)cc1,90% (inactive)
9,CCOC(=O)/C(=C(/C)NCC(C)C)c1cc(O)c(O)c2c(C)cc(=O)[nH]c12,40.2% (inactive)
10,C/C(=C(\c1ccc(OCCN2CCCCCC2)cc1)c1ccc(OC(=O)c2ccccc2)cc1)c1ccc(Cl)cc1,56.2% (inactive)
11,COCCn1cc(-c2csc(-c3c[nH]c4ccc(F)cc34)n2)c2cccnc21,38% (inactive)
12,Cc1ccc2cnc(N)c(C#Cc3cc(C(=O)Nc4ccc(CN5CCN(C)CC5)c(C(F)(F)F)c4)cnc3C)c2c1,-32% (active)
13,O=C(NNc1nc2cc(F)ccc2n2c(CN3CCOCC3)ccc12)c1ccccc1,27.8% (inactive)
14,COc1ccc(-c2nc(SCC(=O)Nc3nc4ccc(C)cc4s3)[nH]c(=O)c2C#N)cc1OC,102% (inactive)
15,CCOC(=O)c1ccc[nH]1,80.4% (inactive)
16,COc1cc(Cc2cc(-c3ccccc3)nn(Cc3ccccc3)c2=O)cc(OC)c1OC,51.1% (inactive)
17,O=C(Nc1ccc(Nc2ccncc2)cc1)c1ccc(Nc2ccnc3ccc([N+](=O)[O-])cc23)cc1,87.7% (inactive)
18,C[C@H]1[C@H](C)CC[C@]2(C(=O)NCCNCCN)CC[C@]3(C)C(=CC[C@@H]4[C@@]5(C)CCC(=O)C(C)(C)[C@@H]5CC[C@]43C)[C@H]12,52.9% (inactive)
19,COc1ccc(C/C(C)=C(\c2ccc(Cl)cc2)c2ccc(OCCN3CCCC3)cc2)cc1,70.5% (inactive)
20,CCOc1ccc(NC(=O)Nc2ccc(OCC)cc2)cc1,106% (inactive)

row,SMILES,growth
1,Cc1ccc(NC(=O)c2cc3ccccc3cc2O)c(C)c1,36.4% (inactive)
2,COC(=O)c1c2c(c[n+]([O-])c1C)C(=O)C=C(NCc1ccccc1)C2=O,-74.5% (active)
3,C=C1C(=O)O[C@H]2[C@H]1CC/C(CNC(=O)Cc1c[nH]c3ccccc13)=C\CC[C@@]1(C)O[C@@H]21,45.1% (inactive)
4,C#CCOc1ccc2nc(CCl)c(Cl)c(Nc3cccc(C(F)(F)F)c3)c2c1,94.6% (inactive)
5,O=C1/C(=C/c2cccc(Br)c2)COc2ccc(O)cc21,46% (inactive)
6,CCN(CC)CCOc1ccc(/C(=C(\C)Cc2ccc(OC)cc2)c2ccc(OC(=O)NCc3ccccc3)cc2)cc1,59% (inactive)
7,O=C(CCCCCCCC(=O)N1CCCCC1)N1CCCCC1,98.8% (inactive)
8,Cc1ccc(-c2nc(SCC(=O)N3CCN(c4cc5c(cc4F)c(=O)c(C(=O)O)cn5C4CC4)CC3)nc(Cl)c2C#N)cc1,112% (inactive)
9,CSc1ccc2c3c(n(C[C@H](O)CO)c(=O)c2c1)-c1ccccc1C3=O,106% (inactive)
10,Cc1cn(C)cn1,81.8% (inactive)
11,C#Cc1cccc(Nc2ncnc3cc(NC(=O)CCl)ccc23)c1,-75.3% (active)
12,O=S(=O)(NCCNc1nccc(-c2c(-c3ccc(F)c(O)c3)nc3sccn23)n1)c1ccc(Cl)cc1,45% (inactive)
13,COc1ccc(C(O)c2cc3c(N)c(C(=O)Nc4cccc5ccccc45)sc3nc2C)cc1 (stereo unspecified),51% (inactive)
14,O=C(Nc1cc(Cl)ccc1O)c1ccccc1Nc1ccnc(C(F)(F)F)c1,49.1% (inactive)
15,COc1ccc(/C=C2\c3cc(OC)c(OC)c(OC)c3CC[C@@H]2O)cc1F,38.2% (inactive)
16,CCN(CC)C(=O)C1=C(C)NC(=O)NC1c1ccc2c(c1)OCO2 (stereo unspecified),109% (inactive)
17,COc1ccc(C=Nc2c(C(=O)Nc3cccc(Cl)c3C)sc3nc(C)c(C(=O)/C=C/c4ccc(OC)cc4)cc23)cc1,79.2% (inactive)
18,CC(C)(C)c1ccc(S(=O)(=O)Oc2ccc(-c3sc4cc(OS(=O)(=O)c5ccc(C(C)(C)C)cc5)ccc4c3C(=O)c3ccc(OCCN4CCCCC4)cc3)cc2)cc1,84.4% (inactive)
19,COc1cc(/C=C/c2cc(/C=C/c3ccc(O)c(OC)c3)n(C(=O)Nc3ccc(Cl)cc3)n2)ccc1O,-4.7% (active)
20,O=c1cc(CP(=O)(O)O)c2cc(O)c(-c3ccccc3)cc2o1,95.7% (inactive)
